In PubChem BioAssay (Tox21):
Values joined by “and” are separate entries in the source; they are usually repeats but may differ in a detail not shown here. Identical values can stand only once. Results filed as inconclusive are left out. More than one record can exist for a structure, and the calls need not agree. Active and inactive are the calls of the source. Unless noted, calls follow the shape of the dose curve; as a rule, active = well fitted curve in the direction sought with a large enough effect in the repeat runs; inconclusive = weak or mixed curves; inactive = no such curve, though single readings can be large; an effect the other way counts as inactive or inconclusive.

Columns and labels:
[1] = qHTS assay to identify small molecule agonists of the estrogen receptor alpha (ER-alpha) signaling pathway in the presence of an antagonist - cell viability counter screen (AID 1259386);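 also: series mostly up to about 92 µM; cells exposed to compounds for 22 h at 37 °C before the viability read; nearly all actives have a fitted effect of over 30% in size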
Method in brief: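 VM7Luc4E2 cells (endogenous full-length ER-alpha, 4×ERE-luciferase) were held 5 days in phenol red-free medium with 10% charcoal-stripped FBS, plated, then given 10.0nM ICI-182,780 and compounds at 15 concentrations for 22hr at 37C; viability read by CellTiter-Fluor fluorescence.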

[2] = molecular target: Progesterone receptor (Homo sapiens) (UniProt P06401); experiment: qHTS assay to identify small molecule agonists of the progesterone receptor (PR) signaling pathway (AID 1346784; calls by dose curve; also: nearly all actives have a fitted effect of over 30% in size; also: potency is read from the fitted curve at half-maximal effect)
Sequence of Progesterone receptor (Homo sapiens) (P06401 whole entry, looked up): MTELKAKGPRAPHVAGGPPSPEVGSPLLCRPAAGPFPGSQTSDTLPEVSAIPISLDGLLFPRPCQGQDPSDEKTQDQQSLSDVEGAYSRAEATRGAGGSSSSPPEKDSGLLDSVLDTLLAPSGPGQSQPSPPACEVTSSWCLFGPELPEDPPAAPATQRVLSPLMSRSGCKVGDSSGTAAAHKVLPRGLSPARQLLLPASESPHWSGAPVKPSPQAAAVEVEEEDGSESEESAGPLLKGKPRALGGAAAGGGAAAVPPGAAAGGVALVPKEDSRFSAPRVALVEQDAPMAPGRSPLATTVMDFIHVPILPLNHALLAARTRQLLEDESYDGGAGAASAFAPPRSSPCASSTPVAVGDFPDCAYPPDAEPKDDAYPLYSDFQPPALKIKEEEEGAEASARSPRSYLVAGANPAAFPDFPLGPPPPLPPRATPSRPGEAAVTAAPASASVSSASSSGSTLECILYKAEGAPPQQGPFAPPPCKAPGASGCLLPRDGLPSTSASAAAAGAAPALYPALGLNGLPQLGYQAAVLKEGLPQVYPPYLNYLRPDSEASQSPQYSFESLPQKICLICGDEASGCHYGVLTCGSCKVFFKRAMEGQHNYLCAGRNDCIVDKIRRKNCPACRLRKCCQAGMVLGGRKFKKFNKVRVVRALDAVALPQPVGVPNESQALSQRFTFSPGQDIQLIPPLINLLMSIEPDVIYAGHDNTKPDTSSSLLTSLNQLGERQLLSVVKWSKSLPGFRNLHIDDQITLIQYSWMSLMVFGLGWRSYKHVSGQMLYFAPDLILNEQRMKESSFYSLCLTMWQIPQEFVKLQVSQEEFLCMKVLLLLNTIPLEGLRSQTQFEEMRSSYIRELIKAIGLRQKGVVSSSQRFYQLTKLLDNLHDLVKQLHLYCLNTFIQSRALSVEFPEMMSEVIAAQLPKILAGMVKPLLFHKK
Method in brief: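 PR-UAS-bla HEK 293T cells carrying a UAS-driven beta-lactamase reporter were seeded in medium with 2% charcoal-stripped FBS, preincubated 6 hr at 37C, then exposed to compounds in DMSO for 16 hr; agonism was read by LiveBLAzer B/G FRET fluorescence.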

[3] = molecular target: Progesterone receptor (Homo sapiens) (UniProt P06401); experiment: qHTS assay to identify small molecule antagonists of the progesterone receptor (PR) signaling pathway (AID 1346795; active = well fitted inhibition curve with a large enough effect in the signal ratio in the repeat runs, not every such curve was filed as active; the % refers to the signal ratio; also: potency is read from the fitted curve at half-maximal effect)
Method in brief: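 PR-UAS-bla HEK293T cells carrying a UAS-driven beta-lactamase reporter were plated in medium with 2% charcoal-stripped FBS and rested 6 hr at 37C. Compounds were added with 1 nM R5020 (final) for 16 hr, then FRET substrate loaded 2 hr at room temperature.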

[4] = qHTS assay to identify small molecule antagonists of the progesterone receptor (PR) signaling pathway - cell viability counter screen (AID 1346798); also: series mostly up to about 92 µM; nearly all actives have a fitted effect of over 50% in size
Method in brief: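 PR-UAS-bla HEK293T cells in medium with 2% charcoal-stripped FBS were treated with compounds plus R5020 for 16 hr at 37C. Cell viability was then read by CellTiter-Glo luminescence after 30 min at room temperature in the same wells.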

[5] = qHTS assay to identify small molecule antagonists of the TGF-beta/Smad signaling pathway - cell viability counter screen (AID 1346824); also: nearly all actives have a fitted effect of over 50% in size
Method in brief: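 SBE-bla HEK 293T cells were plated overnight at 37 C, then given compounds in DMSO plus TGF-beta1 (added as 0.25 ng/mL solution) for 5 hr. After the bla read, CellTiter-Glo was added to the same wells and luminescence read after 30 min at room temperature.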

[6] = qHTS assay to identify small molecule agonists of the TGF-beta/Smad signaling pathway - cell viability counter screen (AID 1346829); also: top concentration of the series differs between compounds; nearly all actives have a fitted effect of over 45% in size
Method in brief: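 Compound-treated SBE-bla HEK 293T cells (5 hr, 37 C) were assessed for viability with CellTiter-Glo in parallel with the reporter read.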

[7] = qHTS assay to identify small molecule agonists of the TGF-beta/Smad signaling pathway (AID 1346859; active = well fitted activation curve with a large enough effect in the signal ratio in the repeat runs, not every such curve was filed as active; the % refers to the signal ratio; also: series mostly up to about 77 µM)
Method in brief: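 HEK 293T cells stably carrying a beta-lactamase reporter driven by the Smad binding element were seeded overnight, exposed to DMSO-dissolved compounds for 5 hr at 37 C, 5% CO2, then loaded with FRET substrate for 2 hr at room temperature.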

[8] = molecular target: Thyrotropin-releasing hormone receptor (Homo sapiens) (UniProt P34981); experiment: qHTS assay to identify small molecule antagonists of the thyrotropin-releasing hormone receptor (TRHR) signaling pathway (AID 1346877; active = well fitted inhibition curve with a large enough effect in the repeat runs, not every such curve was filed as active; also: series mostly up to about 51 µM)
Sequence of Thyrotropin-releasing hormone receptor (Homo sapiens) (P34981 whole entry, looked up): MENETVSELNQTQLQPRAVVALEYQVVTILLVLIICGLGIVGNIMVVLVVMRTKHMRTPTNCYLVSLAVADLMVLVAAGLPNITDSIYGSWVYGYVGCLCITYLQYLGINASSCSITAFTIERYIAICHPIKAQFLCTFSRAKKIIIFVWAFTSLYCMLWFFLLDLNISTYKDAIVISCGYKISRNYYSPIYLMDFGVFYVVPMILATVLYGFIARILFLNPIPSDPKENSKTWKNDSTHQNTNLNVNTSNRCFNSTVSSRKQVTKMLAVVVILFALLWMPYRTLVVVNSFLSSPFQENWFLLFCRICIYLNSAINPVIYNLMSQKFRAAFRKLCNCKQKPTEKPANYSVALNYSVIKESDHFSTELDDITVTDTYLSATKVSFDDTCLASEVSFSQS
Method in brief: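 TRHR-expressing HEK293 cells were seeded, cultured 18 h at 37 °C, then loaded with calcium dye for 2 h. Compounds were pre-incubated 5 min at room temperature before 1 nM TRH (final) was added, and kinetic fluorescence was recorded for 3 min.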

[9] = Caspase-3/7 induction in HepG2 cells by small molecules, qHTS assay (AID 1346978); also: nearly all actives have a fitted effect of over 15% in size
Method in brief: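 Wild-type HepG2 cells (2,000/well) were settled 5 h at 37 C, 5% CO2, then exposed to compounds in DMSO for 17 h. Caspase-3/7 activity was read by luminescence 30 min after adding Caspase-Glo 3/7 reagent at room temperature.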

[10] = Caspase-3/7 induction in CHO-K1 cells by small molecules, qHTS cell viability counter screen (AID 1346979); also: nearly all actives have a fitted effect of over 35% in size; also: potency is read from the fitted curve at half-maximal effect
Method in brief: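 Wild-type CHO-K1 cells were seeded at 1,500 per well, rested 5hr at 37 C, then exposed to compounds in DMSO. After 16hr, CellTiter-Fluor reagent was added and fluorescence read 1hr later as the viability measure.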

[11] = Caspase-3/7 induction in CHO-K1 cells by small molecules, qHTS assay (AID 1346980); also: nearly all actives have a fitted effect of over 15% in size
Method in brief: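 Wild-type cells were seeded at 1,500 per well and settled 5 hr at 37 C, 5% CO2, then exposed to DMSO-dissolved compounds for 17 hr. Caspase-Glo 3/7 reagent was added, and luminescence was read after 30min at room temperature.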

[12] = Caspase-3/7 induction in HepG2 cells by small molecules, qHTS cell viability counter screen (AID 1346981); also: nearly all actives have a fitted effect of over 30% in size; also: potency is read from the fitted curve at half-maximal effect; as to activity change, negative = cytotoxicity: series mostly up to about 92 µM
Method in brief: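 Wild-type HepG2 cells (2,000/well) were allowed to settle for 5 hr at 37 C, 5% CO2, then dosed with compounds in DMSO by pin transfer. After 16 hr at 37 C, CellTiter-Fluor was added and fluorescence read 1 hr later.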

[13] = molecular target: Nuclear receptor subfamily 1 group I member 2 (Homo sapiens) (UniProt O75469); experiment: Human pregnane X receptor (PXR) small molecule agonists, qHTS assay (AID 1346982); also: nearly all actives have a fitted effect of over 35% in size; also: potency is read from the fitted curve at half-maximal effect
Sequence of Nuclear receptor subfamily 1 group I member 2 (Homo sapiens) (O75469 whole entry, looked up): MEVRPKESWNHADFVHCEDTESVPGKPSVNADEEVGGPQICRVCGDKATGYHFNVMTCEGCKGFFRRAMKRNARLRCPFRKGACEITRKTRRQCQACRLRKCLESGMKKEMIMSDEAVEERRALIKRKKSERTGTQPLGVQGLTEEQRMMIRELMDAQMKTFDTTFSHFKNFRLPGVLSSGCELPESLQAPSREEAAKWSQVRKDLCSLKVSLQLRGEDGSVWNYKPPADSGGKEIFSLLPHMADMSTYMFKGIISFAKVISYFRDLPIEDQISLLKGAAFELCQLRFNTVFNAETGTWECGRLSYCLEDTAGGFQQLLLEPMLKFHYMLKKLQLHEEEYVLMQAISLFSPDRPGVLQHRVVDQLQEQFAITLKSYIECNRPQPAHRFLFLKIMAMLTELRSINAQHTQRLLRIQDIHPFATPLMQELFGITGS
Method in brief: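 PXR-Luc HepG2 cells (CYP3A4 promoter-driven luciferase) were seeded in medium with 5% charcoal-stripped FBS, left 5 hr at 37 C, then exposed to compounds in DMSO for 24 hr. Luminescence was read after ONE-Glo addition.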

[14] = Human pregnane X receptor (PXR) small molecule agonists, qHTS cell viability counter screen (AID 1346977); also: nearly all actives have a fitted effect of over 50% in size
Method in brief: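 PXR-Luc HepG2 cells in medium with 5% charcoal-stripped FBS were pre-incubated 5hr, then exposed to compounds for 24hr at 37C. Viability was read in the same wells by CellTiter-Fluor fluorescence, reagent added after 23hr with a 1hr incubation.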

[15] = molecular target: Nuclear receptor subfamily 1 group I member 2 (Rattus norvegicus) (UniProt Q9R1A7); experiment: Rat pregnane X receptor (rPXR) activation by small molecules, qHTS assay (AID 1346983); conditions: rPXR luciferase reporter cells, One-Glo luminescence, 24 h; max activation: stronger effect = higher value; also: nearly all actives have a fitted effect of over 20% in size
Sequence of Nuclear receptor subfamily 1 group I member 2 (Rattus norvegicus) (Q9R1A7 whole entry, looked up): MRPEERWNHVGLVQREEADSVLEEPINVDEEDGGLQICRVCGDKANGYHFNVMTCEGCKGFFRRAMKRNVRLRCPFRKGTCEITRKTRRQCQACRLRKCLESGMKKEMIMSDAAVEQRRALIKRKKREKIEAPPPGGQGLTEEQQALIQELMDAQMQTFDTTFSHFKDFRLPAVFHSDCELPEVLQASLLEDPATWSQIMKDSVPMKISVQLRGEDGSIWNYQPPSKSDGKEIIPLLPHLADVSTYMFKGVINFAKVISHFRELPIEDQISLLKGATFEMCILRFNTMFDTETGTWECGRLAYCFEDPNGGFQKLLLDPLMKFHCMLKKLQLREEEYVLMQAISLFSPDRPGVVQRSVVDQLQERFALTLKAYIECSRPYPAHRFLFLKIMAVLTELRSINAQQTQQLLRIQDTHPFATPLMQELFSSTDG
Method in brief: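 Cell-based rPXR luciferase reporter assay, 2,000 cells per well, rested 5hr at 37 C before compound addition in DMSO, then 24 hr at 37 C. One-Glo reagent was added and luminescence read after 30 min at room temperature.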

[16] = molecular target: Nuclear receptor subfamily 1 group I member 2 (Homo sapiens) (UniProt O75469); experiment: Human pregnane X receptor (PXR) activation by small molecules, qHTS assay (AID 1346985); also: nearly all actives have a fitted effect of over 40% in size
Method in brief: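 DPX-2 cells (HepG2 co-transfected with a PXR response element and a CYP3A4-promoter luciferase construct) were seeded at 2,000 per well, rested 5 hr at 37C, then exposed to DMSO-dissolved compounds for 24 hr. Activation was read as luciferase luminescence.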

[17] = qHTS assay to identify small molecule agonists of the progesterone receptor (PR) signaling pathway - cell viability counter screen (AID 1346799; calls by dose curve; also: nearly all actives have a fitted effect of over 45% in size)
Method in brief: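 PR-UAS-bla HEK293T cells, 3,000 per well in medium with 2% charcoal-stripped FBS, were preincubated 6 hr at 37C, then exposed to compounds for 16 hr; viability was read as CellTiter-Glo luminescence after 30 min at room temperature.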

[18] = molecular target: Thyrotropin-releasing hormone receptor (Homo sapiens) (UniProt P34981); experiment: qHTS assay to identify small molecule agonists of the thyrotropin-releasing hormone receptor (TRHR) signaling pathway (AID 1346891; calls by dose curve; also: series mostly up to about 58 µM)
Method in brief: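 TRHR-expressing HEK293 cells were plated 18 h at 37 °C/5% CO2, loaded with calcium dye 2 h at 37 °C, then given compound in DMSO; fluorescence was read kinetically for 3 min at 1 s intervals.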

[19] = molecular target: Cytochrome P450 2D6 (Homo sapiens) (UniProt P10635); experiment: Cytochrome P450 Family 2 Subfamily D Member 6 (CYP2D6) small molecule antagonists: luciferase reporter qHTS assay (AID 1671196); also: series mostly up to about 120 µM; nearly all actives have a fitted effect of over 50% in size
Sequence of Cytochrome P450 2D6 (Homo sapiens) (P10635 whole entry, looked up): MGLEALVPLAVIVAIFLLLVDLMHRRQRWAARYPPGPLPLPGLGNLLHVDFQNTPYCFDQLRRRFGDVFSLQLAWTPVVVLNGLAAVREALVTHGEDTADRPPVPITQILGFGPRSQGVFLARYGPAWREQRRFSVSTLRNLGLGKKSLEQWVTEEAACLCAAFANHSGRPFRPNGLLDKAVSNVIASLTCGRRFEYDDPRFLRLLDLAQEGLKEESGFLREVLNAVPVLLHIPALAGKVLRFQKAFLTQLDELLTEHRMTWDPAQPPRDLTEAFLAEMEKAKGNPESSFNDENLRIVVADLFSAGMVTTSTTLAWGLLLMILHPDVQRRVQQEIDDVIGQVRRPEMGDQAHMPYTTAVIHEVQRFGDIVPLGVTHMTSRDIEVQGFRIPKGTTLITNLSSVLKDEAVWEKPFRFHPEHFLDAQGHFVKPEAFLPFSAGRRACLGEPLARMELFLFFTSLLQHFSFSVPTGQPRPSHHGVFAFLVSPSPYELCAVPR
Method in brief: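 CYP2D6 enzyme–substrate mix was held with compound for 10 min at room temperature, then NADPH regeneration solution was added and the reaction ran 1 h at room temperature. Luciferin product was detected by luminescence after 20 min with detection reagent.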

[20] = molecular target: Nuclear receptor subfamily 1 group I member 2 (Homo sapiens) (UniProt O75469); experiment: CYP3A4 induction through human pregnane X receptor (PXR) by small molecules, qHTS assay (AID 1346984); also: nearly all actives have a fitted effect of over 40% in size
Method in brief: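 DPX-2 cells (HepG2 co-transfected with PXR and CYP3A4 promoter-luciferase) treated with compounds 24 h at 37C; luciferin-IPA CYP3A4 substrate 3uM final added for 3 h, then One-Glo; luminescence read. qHTS format.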
% is scaled to controls: 0 for no effect and ±100 for the full control effect.

Nc1ccc2c(c1)C(=O)c1ccccc1C2=O
inactive: Potency [1] | Potency [2] | Potency [3] | Potency [4] | Potency [5] | Potency [6] | outcome [7] | Potency [8] | Potency [9] | Potency [11]
active: Potency [10] 53.5 µM and 54.5 µM | Potency [12] 30.1 µM | Potency [13] 190 nM and 486 nM

IC(I)I
inactive: Potency [1] | Potency [2] | Potency [3] | Potency [4] | Potency [5] | Potency [6] | outcome [7] | Potency [8] | Potency [14] | Potency [9] | Potency [10] | Potency [11] | Potency [12] | Potency [13] | max activation [15] -1.04% | Potency [16]

OCCNCCO
inactive: Potency [1] | Potency [2] | Potency [3] | Potency [4] | Potency [17] | Potency [5] | Potency [6] | outcome [7] | Potency [18] | Potency [14] | Potency [10] | Potency [11] | Potency [12] | Potency [19]
54.5 µM (active) and inactive: Potency [13]

C=CN1CCCC1=O
inactive: Potency [1] | Potency [2] | Potency [3] | Potency [4] | Potency [17] | Potency [5] | Potency [6] | outcome [7] | Potency [18] | Potency [9] | Potency [10] | Potency [11] | Potency [12] | Potency [13] | Potency [19]

CNC[C@H](O)c1ccc(O)c(O)c1
inactive: activity change, negative = cytotoxicity [1] -2.01% [at 19 µM] | activation [2] -0.635% [at 19 µM] | Potency [4] | Potency [17] | Potency [5] | Potency [6] | outcome [7] | Potency [8] | Potency [18] | Potency [9] | activity change, negative = cytotoxicity [10] 0.265% [at 19 µM] | Potency [11] | activity change, negative = cytotoxicity [12] -0.0374% [at 19 µM] | Potency [13] | max activation [15] 1.67% | Potency [20] | Potency [16]
active: Potency [2] 4.33 µM

CN(Cc1cnc2nc(N)nc(N)c2n1)c1ccc(C(=O)N[C@@H](CCC(=O)O)C(=O)O)cc1
active: Potency [3] 0.133 µM
inactive: Potency [1] | Potency [2] | Potency [4] | Potency [17] | outcome [7] | Potency [14] | Potency [9] | Potency [10] | Potency [11] | Potency [13] | max activation [15] -6.01% | Potency [20] | Potency [16]

CCCOCCO
inactive: Potency [1] | Potency [2] | Potency [3] | Potency [4] | Potency [17] | Potency [5] | Potency [6] | outcome [7] | Potency [18] | Potency [14] | Potency [10] | Potency [11] | Potency [12] | Potency [13]
